SMILES strings stand for the structures. Results filed as inconclusive are left out. Activity calls are given as the source filed them. The call rests on the fitted dose curve; in most records, active means well fitted activation curve with a large enough effect; inconclusive means small, poorly fitted or top-dose-only effect; inactive means flat fitted curve, though single readings scatter.

The nature of the test: Cellular Toxicity (caspase-3) Hek293 (AID 664).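 Further: cells exposed to compound for 16 h at 37 °C before readout.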 Conditions: HEK293 caspase-3 activation, DMSO = 0%, 100 µM tamoxifen = 100%; series mostly up to 92.2 µM. From the text:
NIH Chemical Genomics Center [NCGC]
NIH Molecular Libraries Screening Centers Network [MLSCN]
National Institutes of Environmental Health Sciences [NIEHS]
National Toxicology Program [NTP]
We have developed a 1536-well cell-based assay for quantitative high throughput screening (qHTS) against a number of cell lines to determine in vitro caspase 3/7 of small molecules. This particular assay uses the Hek 293 cell line which is derived from human embryonic kidney cells.
NCGC Assay Protocol Summary:
The Caspase-Glo 3/7 assay (Promega) is a homogeneous method to measure caspase-3 and caspase-7 activities in cultured cells. The quantitation of caspase 3/7 activity is based on the cleavage of a peptide-aminoluciferin substrate. After caspase cleaves the substrate the free aminoluciferin is liberated and serves as the substrate of luciferase, which generates the light. The luminescent signal is proportional to amount of caspase 3/7 activity present.
Using the Caspase-Glo 3/7 assay, the amount of caspase 3/7 activity was measured in the Hek 293 cell line with complete culture medium following compound treatment for 16 hours. The assay was performed in opaque white 1536-well plates. In the screen, tamoxifen and doxorubicin were used as positive controls. Library compounds were measured for their ability to cause the activation of caspase 3/7 in the cell line, as reflected by an increase in luminescence signal, in a concentration-dependent manner. Data were normalized to the controls for basal activity (DMSO only) and 100% stimulation (100 uM tamoxifen). AC50 values were determined from concentration-response data modeled with the standard Hill equation.
qHTS protocol for caspase 3/7 assay in Hek 293 cells
[Step] [Parameter] [Value] [Description]
2. Time; 5 hr; 37 °C incubation
4. Controls; 23 nL; Tamoxifen 0.23 uM to 100 uM & Doxorubicin 7.0 pM to 100 uM
5. Time; 16 hr; 37 °C incubation
6. Reagent; 5 uL; Caspase-Glo 3/7 reagent
7. Time; 20 min; Room Temperature
8. Detection; Luminescence; Viewlux plate reader
Keywords: caspase 3/7, apoptosis, Hek 293 cell line, luminescence, NTPHTS, NTPHTS_NCGC, NIEHS, EPA, DSSTox, MLSMR, MLSCN, NIH Roadmap, qHTS, NCGC
Consider `CCCCNC(=O)NS(=O)(=O)c1ccc(C)cc1`, for which the compound was called inactive.
As to `O=c1[nH]c(=O)n([C@H]2C[C@H](O)[C@@H](CO)O2)cc1Br`, the result was inactive.
Then `CN=C(NC#N)NCCSCc1nc[nH]c1C`, with “inactive”; and `COc1ccc(CN(CCN(C)C)c2ccccn2)cc1`, with “inactive”; and `COC(=O)[C@H]1[C@H]2C[C@@H]3c4[nH]c5cc(OC)ccc5c4CCN3C[C@H]2C[C@@H](OC(=O)c2cc(OC)c(OC)c(OC)c2)[C@@H]1OC`, with “inactive”.
Take `NC(=O)N1c2ccccc2C=Cc2ccccc21`: the outcome was inactive.
With `Nc1ncn([C@@H]2O[C@H](CO)[C@@H](O)[C@H]2O)c(=O)n1`, the result was inactive.
As for `NC(=Nc1ccccc1)Nc1ccccc1`, the outcome was inactive.
As to `Nc1nc(N)c2nc(-c3ccccc3)c(N)nc2n1`, the result was inactive.
Regarding `CCCCOCCOCCOCc1cc2c(cc1CCC)OCO2`, the compound was classed as inactive.
As for `COc1cc(Cc2cnc(N)nc2N)cc(OC)c1OC`, the compound was called inactive.

(Values after PubChem BioAssay (NCATS).)
